Hit rate of the full screen: of about 5,500 compounds, about 2,000 (36%) were called active. About 18% were inconclusive and are not listed. Rule as the data show it: active = normalized growth mostly below about 0.91 (no sharp cut-off); inconclusive = no clear call, values can overlap the other calls; inactive = mostly above about 0.92. Some of the results follow.
Assay: chemical genetic growth profiling, strain panel (AID 1159580);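 also: tested at 20 µM; growth read once vehicle control cultures reached saturation at 30 °C; 1 = growth at the plate median or of vehicle wells; lower values mean less growth of the strain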
Details: S. cerevisiae deletion strains, growth OD
[1] = locus YJR075W, strain HOC1, active compounds read low
[2] = locus YMR263W, strain SAP30, active compounds read low
[3] = locus YNL153C, strain GIM3, active compounds read low

Measured: normalized growth

C=C(C)C1(O)OC(=O)C=C1OC (stereo unspecified)
inactive: locus YBR021W, strain FUR4, active compounds read low 0.995 | locus YBR229C, strain ROT2, active compounds read low 0.944 | locus YCL029C, strain bik1, active compounds read low 0.977 | locus YDL035C, strain GPR1, active compounds read low 0.987 | locus YDL074C, strain BRE1, active compounds read low 1.01 | locus YDL101C, strain DUN1, active compounds read low 0.994 | locus YDL185W, strain tfp1, active compounds read low 0.968 | locus YDL192W, strain arf1, active compounds read low 0.984 | locus YDR101C, strain arx1, active compounds read low 1 | locus YDR150W, strain NUM1, active compounds read low 0.986 | locus YDR162C, strain NBP2, active compounds read low 0.961 | locus YDR318W, strain mcm21, active compounds read low 0.981 | locus YDR388W, active compounds read low 0.997 | locus YDR502C, strain sam2, active compounds read low 0.996 | locus YEL061C, strain CIN8, active compounds read low 0.989 | locus YER110C, active compounds read low 0.991 | locus YER155C, strain BEM2, active compounds read low 0.996 | locus YER167W, strain BCK2, active compounds read low 0.978 | locus YGL078C, strain dbp3, active compounds read low 0.991 | locus YGL086W, strain mad1, active compounds read low 1.03 | locus YGL248W, strain PDE1, active compounds read low 0.978 | locus YGR078C, strain PAC10, active compounds read low 1.03 | locus YGR135W, strain pre9, active compounds read low 0.983 | locus YGR252W, strain gcn5, active compounds read low 0.98 | locus YHR030C, strain SLT2, active compounds read low 0.981 | locus YHR079C, strain IRE1 (second series), active compounds read low 0.986 | locus YHR094C, strain hxt1, active compounds read low 0.983 | locus YHR129C, strain ARP1, active compounds read low 0.985 | locus YHR200W, strain rpn10, active compounds read low 0.994 | locus YIL066C, strain RNR3, active compounds read low 0.965 | locus YIL073C, strain SPO22, active compounds read low 0.978 | locus YIL125W, strain kgd1, active compounds read low 0.98 | locus YIR030C, strain dcg1, active compounds read low 0.986 | locus YJL095W, strain BCK1, active compounds read low 1.06 | locus YJL134W, strain LCB3, active compounds read low 0.981 | locus YJL168C, strain set2, active compounds read low 0.992 | locus YJL187C, strain SWE1 (second series), active compounds read low 1 | locus YJR043C, strain POL32, active compounds read low 0.948 | [1] 1.03 | locus YKL009W, strain mrt4, active compounds read low 1.01 | locus YKL068W, active compounds read low 0.965 | locus YKL085W, strain MDH1 (second series), active compounds read low 0.962 | locus YKL085W, strain MDH1, active compounds read low 0.962 | locus YKL190W, strain CNB1, active compounds read low 1 | locus YKR001C, strain vps1, active compounds read low 0.995 | locus YLR039C, strain RIC1, active compounds read low 0.963 | locus YLR058C, strain SHM2, active compounds read low 0.97 | locus YLR102C, strain apc9, active compounds read low 0.99 | locus YLR262C, strain YPT6, active compounds read low 0.918 | locus YLR268W, strain sec22, active compounds read low 1.04 | locus YLR330W, strain CHS5, active compounds read low 0.992 | locus YLR342W, strain FKS1 (second series), active compounds read low 0.985 | locus YLR371W, strain rom2, active compounds read low 0.97 | locus YLR418C, strain cdc73, active compounds read low 0.964 | locus YML016C, strain PPZ1, active compounds read low 0.978 | locus YML032C, strain rad52, active compounds read low 0.975 | locus YML124C, strain tub3, active compounds read low 0.984 | locus YMR078C, strain ctf18, active compounds read low 0.991 | locus YMR223W, strain ubp8, active compounds read low 0.992 | [2] 1.01 | locus YMR307W, strain GAS1, active compounds read low 0.947 | locus YNL067W, strain RPL9B, active compounds read low 1.03 | locus YNL128W, strain TEP1, active compounds read low 0.997 | [3] 1.02 | locus YNL233W, strain BNI4, active compounds read low 1.04 | locus YNL250W, strain rad50, active compounds read low 0.958 | locus YNL271C, strain bni1, active compounds read low 0.989 | locus YNL298W, strain CLA4, active compounds read low 1.02 | locus YNL307C, strain MCK1, active compounds read low 0.999 | locus YNL322C, strain KRE1, active compounds read low 0.98 | locus YNR052C, strain pop2, active compounds read low 1.01 | locus YOL006C, strain TOP1, active compounds read low 1.05 | locus YOL012C, strain htz1 1.2 | locus YOL147C, strain pex11, active compounds read low 0.991 | locus YOR061W, strain CKA2, active compounds read low 0.964 | locus YOR069W, strain VPS5, active compounds read low 0.985 | locus YOR136W, strain idh2, active compounds read low 1 | locus YOR144C, strain elg1, active compounds read low 0.981 | locus YOR184W, strain ser1, active compounds read low 0.973 | locus YOR316C, strain cot1, active compounds read low 0.994 | locus YPR119W, strain clb2, active compounds read low 0.987 | locus YPR141C, strain kar3, active compounds read low 0.977 | locus YPR163C, strain tif3, active compounds read low 0.99 | locus YPR167C, strain met16, active compounds read low 0.992 | strain wtn01, active compounds read low 1.02

O=C1c2ccccc2-c2n[nH]c3cccc1c23
active: locus YAL040C, strain CLN3, active compounds read low 0.674 | [1] 0.827 | [3] 0.345 | locus YNL175C, strain NOP13, active compounds read low 0.621 | locus YNL197C, strain WHI3, active compounds read low 0.826 | locus YNL224C, strain SQS1, active compounds read low 0.654 | locus YOR083W, strain WHI5 (second series), active compounds read low 0.504 | locus YPL055C, strain LGE1, active compounds read low 0.727
inactive: locus YDR363W, strain ESC2, active compounds read low 0.906 | locus YER002W, strain NOP16, active compounds read low 0.982 | [2] 0.981

Source: PubChem BioAssay AID1159580 (chemical genetic matrix, 2015)
